The results in this text go back to PubChem BioAssay (NCATS).

For assay [1], the target named is Metallo-beta-lactamase type 2 (Klebsiella pneumoniae) (UniProt C7C422). In words: qHTS to identify inhibitors of the New Delhi Metallo-beta-lactamase (NDM): assay validation screen against the NCATS LOPAC Collection (AID 1794843). The settings on record: NDM-1 enzyme, nitrocefin hydrolysis, absorbance 485 nm; series mostly up to 38.4 µM. In short, it runs like this: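 Absorbance at 485 nm from nitrocefin turnover (50 uM solution added), read at plateau, gives the read-out. Compounds in DMSO were incubated first with 2 nM final NDM-1 in pH 7.0 HEPES buffer containing 1 uM ZnSO4 and 0.01% Tween20.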
On the technique in general: Quantitative high-throughput screening tests each substance at several concentrations.

The target in assay [2] is Phospholipid hydroperoxide glutathione peroxidase GPX4 (Homo sapiens) (UniProt P36969). The assay is described as follows: Primary qHTS Assay for Inhibitors of Recombinant Selenoprotein Glutathione Peroxidase 4 (GPX4) (AID 1845192). Note: nearly all actives have a fitted effect of over 65% in size. Note: potency is the fitted concentration of half-maximal effect. The conditions noted are these: recombinant GPX4, GR-coupled NADPH fluorescence, 15 min; series mostly up to 50 µM. In short, it runs like this: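 qHTS, GR-coupled: GPX4 200 nM + cpd 30 min RT → GSH 1 mM, NADPH 0.5 mM, GR 100 nM → CHP 0.5 mM start; fluor 340/450 at t0 and t15 min; no-enzyme wells as control.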

Assay [3] has as its target Luciferin 4-monooxygenase (Photinus pyralis) (UniProt P08659). The assay is described as follows: Primary firefly luciferase (FLuc) qHTS assay for identification of artifact compounds. (AID 1845220). Note: nearly all actives have a fitted effect of over 60% in size. The settings on record: purified firefly luciferase, luminescence, 5 min; series mostly up to 54.1 µM. In outline: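 In this counter-screen for luciferase artifacts, test compounds met substrate (10 uM each luciferin and ATP) before 10 nM enzyme started the reaction. Light output was measured 5 min later.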

The test system of assay [4] is Nanoluciferase (engineered Oplophorus gracilirostris luciferase). In words: Primary Nanoluciferase (NLuc) qHTS assay for identification of artifact compounds. (AID 1845222).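 Note: NLuc secreted into diluted conditioned medium of S16 cells.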 The conditions noted are these: NLuc-conditioned medium, Nano-Glo luminescence, 5 min; series mostly up to 54.1 µM. In outline: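 Using secreted nanoluciferase in S16 culture medium (0.22 um filtered, 1:55 dilution), compounds were preincubated 15 min at RT. Signal was generated with Nano-Glo reagent (1:100) over 5 min.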

A short description of assay [5]: Primary redox qHTS assay for identification of artifact compounds. (AID 1845223). The settings on record: Amplex Red/HRP redox cycling with DTT, fluorescence; series mostly up to 53.8 µM. In outline: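 Redox-cycling detection via DTT (250 uM final) oxidation coupled to Amplex Red (25 uM)/HRP (250 mU/mL) in HBSS. 15 min preincubation plus 30 min after DTT, room temperature. Ex/Em 525/598 nm; 4-parameter Hill fit against DMSO and 10 uM DA3003.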

A short description of assay [6]: Quantitative High-Throughput drug screen in 47 multiple myeloma cell lines against the NCATS MIPE library collection: Delta47_JCRB cell viability assay (AID 1918925; note: nearly all actives have a fitted effect of over 45% in size; note: potency is the fitted concentration of half-maximal effect). The conditions noted are these: Delta47 myeloma viability, CellTiter-Glo ATP, 48 h; series mostly up to 45.8 µM. In short, it runs like this: (§1)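 Primary qHTS used for cherry-picking: cells at 500/well, library compounds for 48 h (37C, 5% CO2), luminescent ATP assay.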
A general note: In ATP-based viability assays light output follows the ATP content of the culture.

Assay [7] can be described thus: Quantitative High-Throughput drug screen in 47 multiple myeloma cell lines against the NCATS MIPE library collection: Karpas620_DSMZ cell viability assay (AID 1918959). Note: nearly all actives have a fitted effect of over 30% in size. Note: potency is the fitted concentration of half-maximal effect. The conditions noted are these: Karpas620 myeloma viability, CellTiter-Glo ATP luminescence, 48 h; series mostly up to 45.8 µM. In outline:
(§2)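 qHTS of the MIPE 4.0 collection: 500 myeloma cells/well, 48 h drug exposure at 37C in 5% CO2, then CellTiter-Glo for 5 min at room temperature before luminescence reading.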

A short description of assay [8]: Quantitative High-Throughput drug screen in 47 multiple myeloma cell lines against the NCATS MIPE library collection: FR4_PLB cell viability assay (AID 1918924; note: nearly all actives have a fitted effect of over 35% in size). The settings on record: FR4_PLB myeloma cells viability, CellTiter-Glo ATP, 48 h; series mostly up to 45.8 µM. In short, it runs like this: as §2
The nature of assay [9]: Quantitative High-Throughput drug screen in 47 multiple myeloma cell lines against the NCATS MIPE library collection: EJM_DSMZ cell viability assay (AID 1918926; note: nearly all actives have a fitted effect of over 30% in size). The settings on record: EJM myeloma cell viability, CellTiter-Glo ATP, 48 h; series mostly up to 45.8 µM. In outline:
as §1

The nature of assay [10]: Quantitative High-Throughput drug screen in 47 multiple myeloma cell lines against the NCATS MIPE library collection: AMO1_DSMZ cell viability assay (AID 1918927; note: nearly all actives have a fitted effect of over 30% in size; note: potency is the fitted concentration of half-maximal effect). The conditions noted are these: AMO1 myeloma cells viability, CellTiter-Glo ATP luminescence, 48 h; series mostly up to 45.8 µM. In short, it runs like this:
as §1

The nature of assay [11]: Quantitative High-Throughput drug screen in 47 multiple myeloma cell lines against the NCATS MIPE library collection: ARP1_JJKsccF8 cell viability assay (AID 1918928; note: nearly all actives have a fitted effect of over 40% in size). The settings on record: ARP1 myeloma cells viability, CellTiter-Glo ATP, 48 h; series mostly up to 45.8 µM. In outline:
(§3)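 CellTiter-Glo luminescence after 48 h exposure gives viability, scaled between DMSO-only (100%) and media-only (0%) controls. Library compounds are pinned onto 500 myeloma cells per well, incubated at 37C with 5% CO2.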

A short description of assay [12]: Quantitative High-Throughput drug screen in 47 multiple myeloma cell lines against the NCATS MIPE library collection: ARD_JJKsccE7 cell viability assay (AID 1918929; note: potency is the fitted concentration of half-maximal effect). The settings on record: ARD myeloma cell line viability, CellTiter-Glo, 48 h; series mostly up to 45.8 µM. In outline: as §1
Assay [13] can be described thus: Quantitative High-Throughput drug screen in 47 multiple myeloma cell lines against the NCATS MIPE library collection: KMM1_JCRB cell viability assay (AID 1918960). Note: nearly all actives have a fitted effect of over 30% in size. Note: potency is the fitted concentration of half-maximal effect. The conditions noted are these: KMM1 myeloma viability, CellTiter-Glo ATP luminescence, 48 h; series mostly up to 45.8 µM. In short, it runs like this:
as §3

Assay [14] in a line: Quantitative High-Throughput drug screen in 47 multiple myeloma cell lines against the NCATS MIPE library collection: Karpas417_ECACC cell viability assay (AID 1918961). The conditions noted are these: Karpas417 myeloma viability, CellTiter-Glo ATP luminescence, 48 h; viability (% of DMSO): at 45.8 µM (top of the series). In outline: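 Luminescent ATP measurement with CellTiter-Glo gives viability, scaled between DMSO-only wells (100%) and media-only wells (0%). Cells, 500 per well, faced library compounds for 48 hours at 37C.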

In assay [15] the target is Glutathione peroxidase 1 (Homo sapiens) (UniProt P07203). In words: Primary qHTS Assay for Inhibitors of Recombinant Selenoprotein Glutathione Peroxidase 1 (GPX1) (AID 1845191). Note: nearly all actives have a fitted effect of over 65% in size. The settings on record: recombinant GPX1, GR-coupled NADPH fluorescence, 15 min; series mostly up to 48.8 µM. In outline:
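GPX1 10 nM, GR 100 nM, GSH 1 mM, NADPH 0.5 mM, CHP 0.5 mM (final). 30-min cpd preincubation, RT. Ex340/Em450 read t=0, t=15 min.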

A short description of assay [16]: Quantitative High-Throughput drug screen in 47 multiple myeloma cell lines against the NCATS MIPE library collection: KHM11_PLB cell viability assay (AID 1918962). Note: nearly all actives have a fitted effect of over 35% in size. The conditions noted are these: KHM11 myeloma cell viability, CellTiter-Glo ATP luminescence, 48 h; series mostly up to 45.8 µM. In outline:
as §2

Assay [17] can be described thus: Primary fluorescence-based thiol-reactive (MSTI) qHTS assay for identification of artifact compounds. (AID 1845221).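 Note: thiol-reactive compounds lower the probe fluorescence signal; nearly all actives have a fitted effect of over 65% in size.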 The settings on record: MSTI thiol-reactivity probe, 1 h; series mostly up to 53.8 µM. In outline: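 A multi-concentration qHTS design tested compounds against 4 uM MSTI, pH 7.4 phosphate-buffered saline. Plates were protected from light for 1 h at room temperature before imaging fluorescence.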

Several values for one entry are separate records, joined by “and”; a condition that tells them apart may be missing. Equal values may be shown once. Results filed as inconclusive are left out. Some compounds were tested as several samples or in several runs, with calls that do not always agree. Activity calls are given as the source filed them. Calls come from the whole dose curve; as a rule, active = well fitted curve in the direction sought with a large enough effect; inconclusive = small, poorly fitted or top-dose-only effect, or another doubt; inactive = no such curve, though single readings can be large; an effect the other way counts as inactive or inconclusive.

Sequence of Metallo-beta-lactamase type 2 (Klebsiella pneumoniae) (C7C422 whole entry, looked up): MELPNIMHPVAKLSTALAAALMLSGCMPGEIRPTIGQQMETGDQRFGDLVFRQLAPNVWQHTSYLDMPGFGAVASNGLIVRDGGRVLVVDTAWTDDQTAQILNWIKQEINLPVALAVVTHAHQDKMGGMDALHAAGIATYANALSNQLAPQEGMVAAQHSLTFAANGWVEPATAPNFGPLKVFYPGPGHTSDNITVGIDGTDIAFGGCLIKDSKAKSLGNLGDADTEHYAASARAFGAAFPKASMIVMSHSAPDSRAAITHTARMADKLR
Sequence of Glutathione peroxidase 1 (Homo sapiens) (P07203 whole entry, looked up): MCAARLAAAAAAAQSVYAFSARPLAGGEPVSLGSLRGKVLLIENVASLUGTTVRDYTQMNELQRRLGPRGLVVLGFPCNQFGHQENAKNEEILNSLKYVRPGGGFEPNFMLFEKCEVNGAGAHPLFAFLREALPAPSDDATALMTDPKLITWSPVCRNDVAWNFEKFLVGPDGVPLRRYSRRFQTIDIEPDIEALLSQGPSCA
Sequence of Phospholipid hydroperoxide glutathione peroxidase GPX4 (Homo sapiens) (P36969 whole entry, looked up): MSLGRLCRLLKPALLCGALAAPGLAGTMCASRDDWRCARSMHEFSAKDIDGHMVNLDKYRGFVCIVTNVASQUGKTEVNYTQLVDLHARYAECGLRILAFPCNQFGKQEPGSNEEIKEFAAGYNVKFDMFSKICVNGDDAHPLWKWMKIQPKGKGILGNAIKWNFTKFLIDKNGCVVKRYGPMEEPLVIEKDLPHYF

Consider `O=C1Cc2cc(CCN3CCN(c4nsc5ccccc45)CC3)c(Cl)cc2N1`, for which the compound was called inactive in assay [1], in [3], in [4] and in [5]. Further, the Potency in assay [2] was 15.8 µM (active) and inactive; in assay [6] it was 23.5 µM (active); in assay [7], 8.33 µM (active).
Regarding `CN(CCOc1ccc(NS(C)(=O)=O)cc1)CCc1ccc(NS(C)(=O)=O)cc1`, the compound was classed as inactive in assay [1]. Further, the Potency entry in assay [2], in assay [8], in [6], in [9], in [10] and in assay [11] was “inactive” throughout. For the same compound, the Potency result in [12], in assay [7], in assay [13] and in [14] was “inactive” throughout.
`N[C@@H](Cc1c[nH]c2ccc(O)cc12)C(=O)O`: the call in [1] was inactive. In addition, the Potency entry in assay [15], in [2], in [6], in [9], in assay [7] and in [16] was “inactive” each time. Besides, the Potency in assay [13] is 18.7 µM (active).
For the compound `COc1ccc2[nH]cc(CCNC(C)=O)c2c1`, in assay [1], the compound was called inactive. Moreover, the Potency entry in assay [15], in assay [2], in assay [9], in [12], in assay [7] and in assay [13] was “inactive” throughout. For the same compound, in [14], the Potency entry was “inactive”. In addition, in assay [10], the Potency was 0.235 µM (active).
`COc1nc(C)nc(Cl)c1NC1=NCCN1`: the compound was classed as inactive in assay [1]. The Potency result in [2], in [8], in [10], in assay [11], in assay [12] and in assay [7] was “inactive” each time. In addition, the Potency result in [16] is “inactive”. Besides, in assay [6], the Potency is 11.8 µM (active).
For `Cc1ccc(-c2cc(C(F)(F)F)nn2-c2ccc(S(N)(=O)=O)cc2)cc1`, the compound was called inactive in assay [1], in assay [3], in [17], in [4] and in assay [5]. Further, the Potency result in assay [2], in [8], in [9], in assay [10], in [11] and in [12] was “inactive” throughout. In addition, the Potency entry in assay [7], in [13] and in assay [16] was “inactive” in each case. Also, in [6], the Potency was 16.6 µM (active).
In the case of `CC(C)(Oc1ccc(C2CC2(Cl)Cl)cc1)C(=O)O` (configuration not stated), in [1], the outcome was inactive. The Potency result in assay [2], in assay [8], in [9], in [10], in assay [12] and in assay [7] was “inactive” throughout.
For `CCC1(C)CC(=O)NC1=O` (configuration not stated), the compound was classed as inactive in assay [1]. The Potency entry in assay [15], in assay [2], in [6], in assay [9], in assay [10] and in assay [11] was “inactive” each time. The Potency entry in assay [7], in [13] and in [16] was “inactive” throughout. Also, the Potency in [12] was 0.0037 µM (active).
Regarding `CCc1cccc2c3c([nH]c12)C(CC)(CC(=O)O)OCC3` (configuration not stated), the outcome in assay [1] was inactive. Also, the Potency result in assay [2], in assay [6], in assay [9], in [10], in [11] and in assay [12] was “inactive” each time. Also, the Potency entry in [7], in [13], in assay [14] and in assay [16] was “inactive” in each case.
With `Cc1ccc(C(=O)Nc2ccc(S(=O)(=O)O)c3cc(S(=O)(=O)O)cc(S(=O)(=O)O)c23)cc1NC(=O)c1cccc(NC(=O)Nc2cccc(C(=O)Nc3cc(C(=O)Nc4ccc(S(=O)(=O)O)c5cc(S(=O)(=O)O)cc(S(=O)(=O)O)c45)ccc3C)c2)c1`, the outcome in assay [1] was inactive. In [2], the Potency result was “inactive and 7 µM (active)”. Besides, the Potency result in assay [8], in assay [6], in [9], in assay [11], in assay [12] and in assay [7] was “inactive” each time. Further, the Potency entry in assay [16] was “inactive”.
